Screening results from PubChem BioAssay.
Hits are enriched below; roughly 2.3% of the tested compounds scored in any of these assays.
Rin1-Abl PPI inh – inhibitors of human Rin1-Abl protein interaction. TR-FRET Rin1/Abl binding, biochemical. inhibition, % at 7.35 µM. 0.4% of 360,000 active; in the data active = inhibition above about 5%, passing the limit was not always enough
TPT1 inhibitor – C. albicans TPT1 enzyme inhibition; recombinant caTPT1, FP RNA substrate dephosphorylation; inhibition, % at 5 µM; 0.81% of 300,000 active; AID 1962;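 active = inhibition above the mean of all tested compounds plus 3 SD, set per screening campaign, cut at about 24% in these data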
Calb FLC – affects C. albicans growth with fluconazole; C. albicans CaCi-2 (fluconazole-resistant clinical isolate) + fluconazole, Alamar Blue growth, 48 h; growth inhibition, % (concentration not given with the values); 0.57% of 300,000 active;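 active = growth inhibition above about 58% in most replicates, limit read from the data, passing the limit was not always enough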;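 also: all wells also contain fluconazole at 8 µg/ml as a sub-toxic cotreatment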
IDE cell inh – inhibits human insulin-degrading enzyme in HEK cells; inhibition, % at 5.59 µM; AID 434962; 0.41% of 320,000 active; FAbetaB cleavage, fluorescence polarization;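 active = percent inhibition above the average of all tested compounds plus 3 SD, set per screening campaign, cut at about 16% in these data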;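 also: IDE supplied by intact live HEK cells; FP after avidin binding of uncleaved biotin substrate so inhibition keeps polarization high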
Target sequence (P14735 whole entry, looked up): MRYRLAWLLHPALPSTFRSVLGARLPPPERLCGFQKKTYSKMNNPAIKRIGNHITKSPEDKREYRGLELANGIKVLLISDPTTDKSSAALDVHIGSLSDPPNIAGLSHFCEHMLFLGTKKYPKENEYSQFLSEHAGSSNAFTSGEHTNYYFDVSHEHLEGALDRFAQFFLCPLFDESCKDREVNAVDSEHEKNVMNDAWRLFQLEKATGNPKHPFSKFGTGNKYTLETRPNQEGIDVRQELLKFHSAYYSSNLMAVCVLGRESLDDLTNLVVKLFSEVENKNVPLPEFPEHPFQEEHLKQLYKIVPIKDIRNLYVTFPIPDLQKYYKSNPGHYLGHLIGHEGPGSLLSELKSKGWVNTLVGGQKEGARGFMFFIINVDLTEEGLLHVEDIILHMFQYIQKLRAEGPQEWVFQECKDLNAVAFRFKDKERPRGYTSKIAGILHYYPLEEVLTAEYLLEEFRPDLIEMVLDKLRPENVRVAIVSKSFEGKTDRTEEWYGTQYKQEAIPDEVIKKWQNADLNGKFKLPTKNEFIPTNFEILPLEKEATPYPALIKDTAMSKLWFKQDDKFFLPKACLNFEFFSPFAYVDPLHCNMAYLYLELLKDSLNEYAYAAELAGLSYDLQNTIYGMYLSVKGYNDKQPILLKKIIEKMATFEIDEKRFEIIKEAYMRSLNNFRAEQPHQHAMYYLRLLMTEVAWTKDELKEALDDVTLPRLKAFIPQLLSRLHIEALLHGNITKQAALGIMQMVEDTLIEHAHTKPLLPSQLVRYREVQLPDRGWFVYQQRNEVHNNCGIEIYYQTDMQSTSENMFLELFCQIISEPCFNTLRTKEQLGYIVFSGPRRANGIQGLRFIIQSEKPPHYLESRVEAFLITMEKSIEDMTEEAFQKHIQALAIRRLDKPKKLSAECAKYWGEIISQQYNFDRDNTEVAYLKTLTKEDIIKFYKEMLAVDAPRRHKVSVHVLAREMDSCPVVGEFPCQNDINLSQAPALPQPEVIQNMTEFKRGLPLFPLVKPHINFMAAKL
Rpn11 inh – blocks the human proteasome subunit Rpn11; O00487; human 26S proteasome, Ub4-pepOG fluorescence polarization; 20S core pre-blocked with epoxomicin; inhibition, % at 20 µM; 0.59% of 360,000 active; AID 588493;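 active = inhibition at 20 µM, scaled to each plate's controls, above about 33%, limit read from the data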
IDE cell activ – boosts human insulin-degrading enzyme activity in HEK cells. P14735. FAbeta-B cleavage, fluorescence polarization; 0% vehicle, 100% cell-free pure enzyme wells. activation, % at 5.96 µM. 0.073% of 340,000 active;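 active = activation above the mean of all tested compounds plus 3 SD, set per screening campaign, cut at about 17% in these data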
caTPT1 confirm – TPT1 (C. albicans) inhibition, confirmation. shares compounds with TPT1 inhibitor. recombinant caTPT1, fluorescence polarization, RNase T1 coupled. inhibition, % at 5 µM. 74% of 2,400 active. AID 2149;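 active = inhibition above the primary screen limit, the mean inhibition of all tested compounds plus 3 SD, cut at about 25% in these data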
RNase T1 counter – blocks Aspergillus oryzae RNase T1, a TPT1 counter-screen. inhibition, % at 5 µM. shares compounds with TPT1 inhibitor. AID 2153. 83% of 2,400 active. RNase T1 cleavage, fluorescence polarization, 1536-well;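 active = inhibition above the solvent-only control well mean plus 3 SD, limit set per screening run, cut at about 23% in these data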;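 also: inhibitors block cleavage so intact labeled substrate keeps polarization high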
IDE cell inh cf – cellular human IDE inhibition, confirmation; HEK cells, FAbetaB cleavage, fluorescence polarization; shares compounds with IDE cell inh; 51% of 1,200 active; inhibition, % at 5.59 µM;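 active = mean inhibition across triplicate wells above the cutoff set by the earlier primary insulin-degrading enzyme screen, cut at about 16% in these data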
HEK cytotox – counter-screen for IDE inhibitors: cytotoxicity in HEK cells; inhibition, % at 5.59 µM; HEK293 cytotoxicity, ATP luminescence; 28% of 1,200 active; shares compounds with IDE cell inh; AID 449730; in the data active = inhibition above about 22%
A number is an active result; n = inactive; x = not tested or not shown; + = active, no number.

SMILES	Rin1-Abl PPI inh	TPT1 inhibitor	Calb FLC	IDE cell inh	Rpn11 inh	IDE cell activ	caTPT1 confirm	RNase T1 counter	IDE cell inh cf	HEK cytotox
Brc1ccc2ncc3ccccc3c2c1	n	x	x	x	n	n	x	x	x	x
CSC1=NSC2=NC(=O)/C(=C/c3coc4ccccc4c3=O)C(=N)N12	n	51.6	x	71.5	n	n	59.8	62.1	45.0	n
CNC(=O)c1c(NC(=O)c2ccc(S(=O)(=O)N3CCCC3)cc2)sc2c1CCN(C(C)C)C2	x	148	n	43	x	x	153	145	n	n
O=C1N/C(=N\S(=O)(=O)Cc2ccccc2)S/C1=C/c1cc([N+](=O)[O-])ccc1O	n	68.5	n	39.7	x	n	75.2	80.1	75.0	n
CC(=Nc1ccc(C)cc1)c1sc2ccccc2c1O	n	73.8	n	25.1	n	n	75.3	87.0	44.5	n
COc1cc(/C=C2\SC(=S)N(NC(=O)c3ccccc3O)C2=O)ccc1O	n	30.8	n	119.9	x	n	34.2	46.9	112.6	n
CSC1=NSC2=NC(=O)/C(=C/c3coc4ccc(O)cc4c3=O)C(=N)N12	n	69.7	x	29.9	x	n	116.5	112.7	36.9	n
N#Cc1ccc(-c2nc3ccccc3c(=O)n2O)cc1	n	n	n	n	n	n	x	x	x	x
CN(C)S(=O)(=O)c1ccc2c(c1)/C(=C/c1cc3c([nH]1)CCCC3)C(=O)N2	n	153.1	x	45.4	x	n	154.9	145.0	105.1	n
Cn1cc(/C=C2\SC(=S)N(NC(=O)c3ccccc3)C2=O)c2ccccc21	n	137.2	n	27.6	n	n	54.7	61.5	46.2	n
COc1cc(N2CCCC2)c(OC)cc1/C=C1/NC(=S)NC1=O	n	130.8	n	117.5	x	n	138.4	128.8	149.9	n
CCN(CC)c1ccc(/C=C/C(=O)C2C(=O)C=C(C)OC2=O)cc1 (configuration not stated)	n	48.0	n	64.2	x	n	33.0	40.3	95.5	n
Cc1cc(C)nc(NN2C(=O)/C(=C/c3ccc(O)cc3)SC2=S)n1	n	57.8	n	76.2	x	n	68.3	71.4	148.1	n
CCCCN(C(=O)CNC(=O)c1ccco1)C(C(=O)NC1CCCCC1)c1cccnc1 (configuration not stated)	n	n	n	n	n	n	x	x	x	x
CCn1c(SCC(=O)Nc2nccs2)nnc1-c1ccc(C)cc1	n	n	n	n	x	n	x	x	x	x
COc1cccc(C2(O)CCN(C(=O)C(C)C)CC2)c1	n	n	n	n	n	n	x	x	x	x
C#CCOCCOCCOCCNc1nc(N2CCOCC2)nc(N2CCN(C(=O)CCCCCCCCCCNC(=O)[C@H]([C@@H](C)CC)n3cc(CCCCN=C(N)N)nn3)CC2)n1	n	n	x	n	n	n	x	x	x	x
Fc1ccccc1Cc1noc(CN2CCN(c3ccc(Cl)cn3)CC2)n1	n	n	n	n	n	n	x	x	x	x
Oc1sc(C=Nc2ccc(F)cc2)c2ccccc12	n	128.5	n	17.9	x	n	109.8	108.7	34.3	n
C=CCn1c(=O)/c(=C/c2ccc(O)cc2)s/c1=C(/C#N)c1nnc2n1CCCCC2	n	118.5	x	102.3	x	n	119.1	116.1	88.4	n
O=C(CCC(=O)N1CCN(S(=O)(=O)c2ccc([N+](=O)[O-])cc2)CC1)N1CCOCC1	n	x	x	n	n	n	x	x	x	x
COc1cc(-c2cc(-c3ccccc3)nc(SCC(=O)O)c2C#N)cc(OC)c1OC	n	n	n	n	n	n	x	x	x	x
CCN(c1ccc(NC(=O)CCc2nc3sc4c(c3c(=O)[nH]2)CCCC4)cc1)C(C)C	n	n	n	n	n	n	x	x	x	x
O=C1CCC/C(=N/NC(=O)c2sc3ccccc3c2Cl)C1	n	97.8	n	26.3	x	n	110.0	107.8	27.0	n
O=C(N/N=C/c1cc(Br)ccc1O)c1ccncc1	n	n	n	n	n	n	x	x	x	x
SMILES	Rin1-Abl PPI inh	TPT1 inhibitor	Calb FLC	IDE cell inh	Rpn11 inh	IDE cell activ	caTPT1 confirm	RNase T1 counter	IDE cell inh cf	HEK cytotox
O=C(NN1C(=O)/C(=C/c2ccc(O)cc2)SC1=S)c1cccc(O)c1	n	71.0	n	144.5	x	n	67.0	72.0	103.7	n
CCN(CC)c1ccc(/C=C(/C#N)c2nc3ccc(C)cc3[nH]2)c(OC(C)C)c1	n	139	n	136	x	n	130	124	152	23
Cc1cc(C)c(S(N)(=O)=O)c(C)c1N(C)S(=O)(=O)c1ccc(Cl)cc1	n	n	n	n	n	n	x	x	x	x
CN1CCc2c(sc(NC(=O)Cc3ccccc3)c2C(N)=O)C1	n	n	n	n	n	n	x	x	x	x
O=C1c2cccc3c(N4CCCCC4)ccc(c23)C(=O)N1c1ccc(O)cc1	n	72.5	n	75.0	x	n	60.7	61.4	71.7	n
CC(=Nc1cccc(O)c1)c1sc2ccccc2c1O	n	66.1	n	27.2	n	n	94.4	104.8	64.8	n
O=C(c1cccc(NC2=NC3CS(=O)(=O)CC3S2)c1)N1CCN(c2ncccn2)CC1 (configuration not stated)	n	n	n	n	n	n	x	x	x	x
CN1C[C@@H](CO)O[C@@H](n2cnc3c(N4CCOCC4)ncnc32)C1	n	x	x	x	n	x	x	x	x	x
COc1cc(OC)c(C(=O)Nc2cc(S(=O)(=O)N3CCOCC3)ccc2N2CCOCC2)cc1OC	n	x	x	x	n	x	x	x	x	x
CCOC(=O)CN1C(=O)S/C(=C/c2ccc(N3CCCCC3)o2)C1=O	n	+	n	19	x	n	180	167	69	n
COc1ccc(NC(=O)CNc2cc(C)ccc2C)cc1S(=O)(=O)N1CCOCC1	n	x	x	n	n	n	x	x	x	x
Cc1ccc(C(=O)COC(=O)CCNS(=O)(=O)c2ccccc2F)cc1	n	x	x	n	n	n	x	x	x	x
O=Cc1ccc(OC(=O)/C=C/c2ccccc2)cc1	n	n	n	n	n	n	x	x	x	x
O=C(NN1C(=O)/C(=C/c2ccc(O)cc2)SC1=S)c1ccccc1O	n	54.6	n	102.8	x	n	64.9	71.8	120.4	n
CN1CCS/C1=C/C=C1/SC(=S)N(Cc2ccccc2)C1=O	n	171.0	n	105.2	x	n	169.2	156.7	81.8	n
CCOc1cc(N(CC)CC)ccc1/C=C(/C#N)c1nc2ccccc2[nH]1	n	+	n	108	x	n	183	166	144	29
O=C(Nc1nnc(-c2ccc(Cl)cc2)o1)Nc1ccccc1F	n	n	n	n	n	n	x	x	x	x
CCCc1cc(=O)[nH]c(SCC(=O)Nc2ccc3ccccc3c2)n1	n	x	x	n	n	n	x	x	x	x
O=[N+]([O-])c1ccc(S(=O)(=O)Nc2nc(-c3ccccc3)cs2)cc1	n	n	n	n	n	n	x	x	x	x
